From PubChem
JMJD2A Tudor inh – blocks the human JMJD2A Tudor domain; O75164; AlphaScreen JMJD2A-Tudor / H3K4me3 peptide binding; Potency, µM (doses to about 114 µM), inactives show at the highest dose activity change, negative = inhibition, actives largely listed as inhibitors; 4.4% of 390,000 active; AID 504339; also: % is scaled to controls: 0 for no effect and ±100 for the full control effect; nearly all actives have a fitted effect of over 50% in size
HP1b chromo inh – HP1-beta chromodomain-methylated histone interaction inhibition. Potency, µM (titrated, usually from 114 µM), inactives show at the highest dose activity change, negative = inhibition, actives largely listed as inhibitors. AlphaScreen HP1-beta / biotin-H3K9me3 peptide binding. 0.56% of 390,000 active. P83916; also: nearly all actives have a fitted effect of over 70% in size
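HP1-beta protein (50 nM final) preincubated 30 min at room temperature with biotinylated H3(1-18)K9me3 peptide (50 nM) in PBS pH 7.4, 0.01% Tween-20, then compound added for 30 min. AlphaScreen streptavidin donor/nickel chelate acceptor beads (10 ug/mL final), 30 min dark, luminescence read.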
G9a inh – blocks human histone lysine methyltransferase G9a | Q96KQ7 | G9a H3K9 monomethylation, AlphaScreen, 2 h | Potency, µM (highest dose often 102 µM), for inactives: at the highest dose activity, negative = inhibition, actives largely listed as inhibitors | 8.8% of 350,000 active | AID 504332; also: % is scaled to controls: 0 for no effect and ±100 for the full control effect; nearly all actives have a fitted effect of over 75% in size
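G9a (20 nM) was preincubated 15 min with compound, then reacted 2 h at room temperature with 500 nM biotin-H3K9 peptide and 20 µM SAM. Monomethyl-H3K9 detected by AlphaScreen using anti-H3K9me1 antibody.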
L3MBTL1 inh – inhibitors of human L3MBTL1 | Q9Y468 | AlphaScreen L3MBTL1–H3K9me1 peptide binding | Potency, µM (series often up to 57.1 µM), inactives show at the top dose activity, negative = inhibition, most hits filed as inhibitors | 0.66% of 230,000 active; also: % is scaled to controls: 0 for no effect and ±100 for the full control effect; nearly all actives have a fitted effect of over 60% in size
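AlphaScreen assay: L3MBTL1 (50 nM final) was preincubated 30 min at room temperature with biotinylated H3(1-15)K9me1 peptide (75 nM final), then 30 min with library compounds; streptavidin donor and nickel chelate acceptor beads (10 ug/mL final) added, 30 min dark.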
BAZ2B inh – inhibitors of human BAZ2B bromodomain | Q9UIF8 | Potency, µM (highest dose often 114 µM), without a hit: at the highest dose activity change, negative = inhibition, usual class: inhibitors | 4.4% of 360,000 active | AlphaScreen BAZ2B-H3K14Ac peptide displacement; also: % is scaled to controls: 0 for no effect and ±100 for the full control effect; nearly all actives have a fitted effect of over 60% in size
Target sequence (Q9UIF8 whole entry, looked up): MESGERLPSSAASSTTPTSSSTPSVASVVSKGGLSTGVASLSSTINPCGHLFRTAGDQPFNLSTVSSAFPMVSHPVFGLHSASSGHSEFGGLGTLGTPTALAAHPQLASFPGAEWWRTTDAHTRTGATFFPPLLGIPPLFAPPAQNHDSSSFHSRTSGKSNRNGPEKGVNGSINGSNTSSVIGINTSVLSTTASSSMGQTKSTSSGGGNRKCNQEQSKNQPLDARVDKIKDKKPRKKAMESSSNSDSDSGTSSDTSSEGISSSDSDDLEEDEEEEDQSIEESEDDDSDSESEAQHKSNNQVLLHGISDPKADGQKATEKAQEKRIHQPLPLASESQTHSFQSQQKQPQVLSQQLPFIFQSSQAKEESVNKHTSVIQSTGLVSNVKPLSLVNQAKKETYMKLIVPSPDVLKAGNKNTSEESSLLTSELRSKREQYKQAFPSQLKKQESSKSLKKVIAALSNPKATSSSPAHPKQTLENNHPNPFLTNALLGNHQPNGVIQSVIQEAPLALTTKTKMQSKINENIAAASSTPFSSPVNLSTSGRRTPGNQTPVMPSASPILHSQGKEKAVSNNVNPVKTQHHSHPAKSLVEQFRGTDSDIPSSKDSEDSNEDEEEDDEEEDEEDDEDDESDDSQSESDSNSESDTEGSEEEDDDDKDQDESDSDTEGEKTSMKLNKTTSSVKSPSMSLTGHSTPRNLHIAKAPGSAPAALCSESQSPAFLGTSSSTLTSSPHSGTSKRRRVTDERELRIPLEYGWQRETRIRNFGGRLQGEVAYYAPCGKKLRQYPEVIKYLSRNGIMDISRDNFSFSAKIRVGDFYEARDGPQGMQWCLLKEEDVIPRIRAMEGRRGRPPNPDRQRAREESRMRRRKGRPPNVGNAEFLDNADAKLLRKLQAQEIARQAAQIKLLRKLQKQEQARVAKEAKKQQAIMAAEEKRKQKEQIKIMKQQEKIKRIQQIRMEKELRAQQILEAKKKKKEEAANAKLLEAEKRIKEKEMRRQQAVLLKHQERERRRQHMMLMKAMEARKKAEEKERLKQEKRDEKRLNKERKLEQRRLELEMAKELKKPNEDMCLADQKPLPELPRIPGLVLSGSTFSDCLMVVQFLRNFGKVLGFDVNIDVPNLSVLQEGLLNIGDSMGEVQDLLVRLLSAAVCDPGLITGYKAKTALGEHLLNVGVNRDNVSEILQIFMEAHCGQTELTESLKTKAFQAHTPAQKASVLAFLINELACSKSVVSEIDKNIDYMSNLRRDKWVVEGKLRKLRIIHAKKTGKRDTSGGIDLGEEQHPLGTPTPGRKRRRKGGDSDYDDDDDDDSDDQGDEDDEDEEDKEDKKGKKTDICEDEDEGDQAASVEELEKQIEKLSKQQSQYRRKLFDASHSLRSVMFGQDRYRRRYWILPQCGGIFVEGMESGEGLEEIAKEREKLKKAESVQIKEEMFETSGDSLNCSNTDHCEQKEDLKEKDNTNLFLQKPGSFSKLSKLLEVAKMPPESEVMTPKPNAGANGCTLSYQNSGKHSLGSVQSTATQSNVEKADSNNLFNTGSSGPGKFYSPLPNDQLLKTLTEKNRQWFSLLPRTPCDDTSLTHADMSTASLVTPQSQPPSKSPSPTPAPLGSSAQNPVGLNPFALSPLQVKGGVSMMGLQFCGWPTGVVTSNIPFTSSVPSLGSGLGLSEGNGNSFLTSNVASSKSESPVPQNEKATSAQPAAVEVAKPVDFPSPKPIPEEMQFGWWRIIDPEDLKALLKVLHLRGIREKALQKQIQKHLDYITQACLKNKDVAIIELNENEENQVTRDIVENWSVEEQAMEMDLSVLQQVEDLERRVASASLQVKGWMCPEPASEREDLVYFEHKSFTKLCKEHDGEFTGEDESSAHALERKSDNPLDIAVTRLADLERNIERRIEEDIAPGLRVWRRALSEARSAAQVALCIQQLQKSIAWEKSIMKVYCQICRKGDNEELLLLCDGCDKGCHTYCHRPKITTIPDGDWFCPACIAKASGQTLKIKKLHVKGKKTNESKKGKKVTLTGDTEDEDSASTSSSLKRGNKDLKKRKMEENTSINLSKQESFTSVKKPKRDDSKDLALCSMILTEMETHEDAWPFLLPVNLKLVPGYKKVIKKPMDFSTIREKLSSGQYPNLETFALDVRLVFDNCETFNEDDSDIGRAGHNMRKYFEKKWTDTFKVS
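Inhibition is scored as reduced AlphaScreen emission. The BAZ2B/b-H3(5-23)K14Ac complex (50 nM each) in PBS pH 7.4, 0.01% Tween-20 meets compound (up to 110 uM) for 30 min at RT before bead addition.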
* = called active by the depositor; ? = inconclusive; nt = not tested or not shown; ! = a repeat was not active; [ ] = remark or other dose. Hits are enriched below; roughly 11% of the tested compounds scored in any of these assays. Calls follow the shape of the dose curve; as a rule, active = well fitted inhibition curve with a large enough effect; inconclusive = small, poorly fitted or top-dose-only effect; inactive = no such curve, though single readings can be large or run the other way. Potency is read from the fitted curve at half-maximal effect.

SMILES	JMJD2A Tudor inh	HP1b chromo inh	G9a inh	L3MBTL1 inh	BAZ2B inh
O=C(CSCC(=O)N1CCOCC1)Nc1ccccc1	2.6%	19.6%	44.7µM*	1.4%	38.8%
COc1ccc(-n2c(SCC(=O)c3ccc(Cl)cc3)nc3c([nH]c4ccccc43)c2=O)cc1	-8.1%	18.7%[57 µM]	4.9%[59 µM]	nt	1.3%
COC(=O)C1=C(C(=O)OC)C(C(=O)OC)C(C(=O)OC)C(C(=O)OC)(C(=O)OC)C(C(=O)OC)=C1C(=O)OC (centres undefined)	89.1µM*	50.1µM*	nt	nt	nt
COc1ccc(-c2[nH]c(-c3cccc(OC)c3)nc2SCC(=O)Nc2ccc3c(c2)OCO3)cc1	?	?	10µM*	nt	?
COc1ccc(NCc2cccn2-c2nnc(N3CCCCC3)s2)cc1OC	?	?	?	nt	-28.9%[57.1 µM]
COc1ccc(CNC(=O)CC2C[C@H](C(=O)N3CCOCC3)[C@@]3(CCC4CCCC4)c4[nH]c5ccccc5c4CCN3C2=O)cc1OC (some centres undefined)	?	-6.5%	nt	-5.1%	nt
O=C(COc1ccccc1F)N1CCN(S(=O)(=O)/C=C/c2ccccc2)CC1	-11.6%	27.8%	44.7µM*	6.1%	5.8%
CCC(C)[C@H](NC(=O)[C@@H]1Cc2ccccc2CN1)C(=O)Nc1ccc2c(c1)OCO2 (some centres undefined)	-32.2%	39.1%	nt	nt	?
Cc1cc(C)c(OCCCCNCc2ccccc2)c(Cl)c1	1.41µM*	-52.6%	34.9%[0.501 µM]	0.5%	56.2µM*
O=[N+]([O-])c1ccc(C[n+]2cccc3ccccc32)cc1	1.7%	21.9%	14.1µM*	-4.5%	-18.0%
CCOc1ccc(CN2CCN(S(=O)(=O)c3ccc(NC(C)=O)cc3)CC2)cc1	7.94µM*	35.5µM*	22.4µM*	-6.4%	25.1µM*
C#CCOCCOCCOCCNc1nc(N2CCN(C(=O)CCCCCCCCCCNC(=O)[C@H](CCCCN)n3cc(C)nn3)CC2)nc(N2CCN(C(=O)CCCCCCCCCCNC(=O)[C@@H]([C@H](C)CC)n3cc(CCCCCN)nn3)CC2)n1	nt	nt	6.7%[2.33 µM]	-14.9%	56.2µM*
OCCNc1nc(N2CCN(c3ccccc3)CC2)nc2ccccc12	-24.6%	20.2%	79.4µM*	nt	-33.4%
COc1ccc(C2(c3ccc(OC)cc3)NC(=O)N(CC(=O)Nc3ccccc3C(F)(F)F)C2=O)cc1	-27.1%	2.9%	79.4µM*	nt	-4.2%
O=C(CSc1nnc(NC(=O)c2ccccc2F)s1)NCc1ccco1	-20.1%	6.6%	18.9%[12.7 µM]	nt	?
COc1ccc(-c2cc3ccccc3n2CC(O)CN2CCC(C)CC2)cc1 (centres undefined)	17.8µM*	?	?	nt	50.1µM*
CCCCNC(=O)C1CCC(CNS(=O)(=O)c2ccc(Cl)cc2)CC1 (centres undefined)	-12.8%	25.5%	17.1%[59 µM]	nt	16.0%
COc1ccc(-n2nc(C(=O)Nc3ccc(Br)cc3C)c3c4ccccc4n(C)c3c2=O)cc1	2.3%	51.4%	10.1%[59 µM]	nt	nt
CC1=NN(c2ccccc2)C(=O)C1C(=O)c1ccc(Cl)cc1 (centres undefined)	-12.1%	76.9%	39.8µM*	-0.5%	-28.2%
Nc1[nH]n(-c2ccccc2)c(=O)c1N=Nc1ccc2c(c1)OCO2	10µM*	?	-109.6%[59 µM]	nt	3.98µM*
CCc1ccccc1NC(=O)c1nn(-c2ccc(C)cc2)c(=O)c2c1c1ccccc1n2C	2.7%	17.7%	13.3%[59 µM]	nt	nt
N#Cc1c(NC(=S)NC(=O)c2ccccc2)sc2c1CCN(CCc1ccccc1)C2	nt	nt	39.8µM*	-5.4%	-11.6%
Cc1csc(NC(=O)CSc2nc(C)cs2)n1	10.4%	22.3%	-20.7%[12.7 µM]	-1.4%	1.2%
CC(=O)C1=C(OC(=O)C(C)C)c2ccccc2S(=O)(=O)N1Cc1ccccc1	-23.5%	25.7%	-32.1%[59 µM]	nt	?
Cc1ccc(CCNC(=O)c2cc3n(n2)CCCN(Cc2ccc(C)cc2)C3=O)cc1	-24.5%	9.8%	0.8%[59 µM]	nt	-3.3%
Cc1cccc(NC(=O)CN2C(=O)S/C(=C\c3ccc(O)c([N+](=O)[O-])c3)C2=O)c1	50.1µM*	-24.3%	35.5µM*	nt	?
C[N+](C)(C)CCOP(=O)([O-])OP(=O)(O)OCC1OC(n2ccc(N)nc2=O)C(O)C1O (centres undefined)	nt	nt	-45.4%[2.33 µM]	nt	nt
COC(=O)CCCSc1nccn1-c1ccccc1	-18.5%	27.3%	44.7µM*	-3.7%	?
O=C(NC(=S)Nc1ccccc1O)c1cccnc1	-20.8%	14.1%	17.6%[0.501 µM]	-4.1%[2.29 µM]	-35.8%
CCCC(CCC)C(=O)Nc1nnc2n1CCS2	?	4.9%[57 µM]	?	nt	-6.9%
